Experiment [1] in a line: viability loss with induced miR-34 in A549 – imaging, A549 dox-inducible miR-34, nuclei and caspase counts, primary screen (AID 1347080). The settings on record: A549 miR-34 inducible, Hoechst nuclei count, 48 h.
Experiment [2] can be described thus: MELAS cybrid and Rieske KO viability enhancers – cell-based, MELAS cybrids, Rieske KO mouse fibroblasts, CellTiter-Glo, primary screen (AID 1508586;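 active = mean z-score across replicates of 1.96 or higher in either the MELAS or the Rieske mutant cell line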;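 note: z relative to plate mean and SD of compound and empty wells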). The settings on record: low glucose. Background: Cellular ATP, detected with luciferase, serves as a proxy for viable cell number.
For experiment [3], the system named is Hepatitis C virus NS3 helicase. In words: blockers of NS3h binding to ssDNA – biochemical, fluorescence polarization, LOPAC1280 library, primary screen (AID 687035; in the data active = inhibition above about 37%). To be noted: Purified HCV NS3 helicase, Cy5-dT15 ssDNA binding fluorescence polarization; stronger effect = higher value; concentration not given here. On the technique in general: Polarisation of emitted light reports the rotation of a fluorescent probe.

Experiment [4] is described as follows: compounds altering Cy5-DNA-NS3h complex signal – biochemical, LOPAC1280, artefact control for HCV NS3 helicase inhibitor project (AID 687037; call rule not given here). The settings on record: Cy5-DNA-NS3h complex fluorescence interference counterscreen. (A counterscreen serves to expose hits that act by an unwanted route or on another target.)
The nature of experiment [5]: blockers of cellular phospholipid synthesis – cell-based, LOPAC library, screen 4, primary screen (AID 1347384; call rule not given here). To be noted: animal cells, phospholipid biosynthesis inhibition screen; at 10 µM.
The nature of experiment [6]: galactose survival enhancers in mitochondrial complex I cybrids – cell-based, galactose medium, ATP luminescence, primary screen (AID 1645843;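 active = z-score of at least 1.8 in each of two replicates, scored against plate mean and spread of sample wells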;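 note: positive z means more ATP and so rescue of galactose-driven cybrid death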). The settings on record: complex I mutant cybrid cells, 72 h, stronger effect = higher value.
The mark [7] stands for this setting: stronger effect = lower value, cell number ratio, induced over uninduced.
Setting [8] is: measured here: relative caspase fold change +Dox/-Dox.
Where [9] appears, read: measured here: total cells with miR-34 induction, stronger effect = lower value.
The mark [10] stands for this setting: measured here: total cells without miR-34 induction.
Where [11] appears, read: MELAS cybrid survival, CellTiter-Glo 48 h, stronger effect = higher value.
The mark [12] stands for this setting: Rieske KO mouse fibroblast survival, CellTiter-Glo 72 h.

“And” between values parts separate entries of the source, which are not always exact repeats. Identical values can stand only once. The source made the active and inactive calls.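 Rule for the calls, unless noted: active = compounds whose cell count with miR-34 switched on is under 0.7 times the count with it off; inactive = the rest.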

Regarding `CC(=Cc1csc(C)n1)C1CC2OC2CCCC(C)C(O)C(C)C(=O)C(C)(C)C(O)CC(=O)O1` (configuration not stated), the fold change in experiment [1] (setting [7]) is 1.08 (inactive); in experiment [1] (setting [8]), 1.17. The cell count stood at 1520 in experiment [1] (setting [9]) and 1410 in experiment [1] (setting [10]). Further, the z-score in experiment [2] (setting [11]) is 1.25 (inactive); in experiment [2] (setting [12]) it was 0.224.
With `CN1CCCCC1Cn1cc(C(=O)c2cc([N+](=O)[O-])ccc2I)c2ccccc21` (configuration not stated), the fold change in experiment [1] (stronger effect = lower value) was 0.887 (inactive) and 1.03 (inactive); in experiment [1] (setting [8]), 0.479 and 0.87. Besides, the cell count in experiment [1] (setting [9]) was 5220 and 6710; in experiment [1] (setting [10]), 5890 and 6500. Also, the z-score in experiment [2] (setting [11]) was 0.0965 (inactive); in experiment [2] (setting [12]) it was -0.371.
Consider `CC1CNCCc2ccc(Cl)cc21` (configuration not stated), for which the fold change in experiment [1] (stronger effect = lower value) is 0.911 (inactive); in experiment [1] (setting [8]), 0.645. Moreover, the cell count in experiment [1] (setting [9]) worked out at 8250; in experiment [1] (setting [10]), 9060. Also, the z-score in experiment [2] (setting [11]) was -0.213 (inactive); in experiment [2] (setting [12]), -0.176.
With `Fc1cc(F)c2c(c1)[C@H]1C=CC[C@@H]1C(c1cccnc1)N2` (some centres not stated), the fold change in experiment [1] (setting [7]) is 0.966 (inactive); in experiment [1] (setting [8]), 0.287. The cell count in experiment [1] (setting [9]) stood at 1650; in experiment [1] (setting [10]), 1710. The z-score in experiment [2] (setting [11]) was 1.16 (inactive); in experiment [2] (setting [12]), 0.671.
As to `CCN1C[C@@]2(COC)C3[C@@H](OC)C4[C@@H]1C3([C@@H]1C[C@@]3(O)[C@H](OC(=O)c5ccccc5)[C@@H]1[C@]4(OC(C)=O)[C@@H](O)[C@@H]3OC)[C@H](OC)C[C@H]2O`, the inhibition (as a rule, the change of the read-out against control, counted positive when it falls) in experiment [3] is -4% (inactive). The fluorescence ratio (interference) in experiment [4] is 1 (inactive). Besides, the figures for the fold change in experiment [1] (stronger effect = lower value) and in experiment [1] (setting [8]) were 1.01 (inactive) and 1.67, respectively. In addition, the cell count worked out at 10600 in experiment [1] (setting [9]) and 10500 in experiment [1] (setting [10]). Besides, the compound was called inactive in experiment [5]. For the same compound, the z-score in experiment [6] is 0.075 (inactive).
Turning to `CN1CCN(c2nc3ccccc3nc2Cl)CC1`, the fold change in experiment [1] (setting [7]) was 0.946 (inactive); in experiment [1] (setting [8]), 0.445. Besides, the cell count in experiment [1] (setting [9]) stood at 7800; in experiment [1] (setting [10]), 8250. For the same compound, the results for the z-score in experiment [2] (setting [11]) and in experiment [2] (setting [12]) were -0.222 (inactive) and -0.11, respectively.
On to `CCCC[N+]1(C)[C@@H]2CC(OC(=O)C(CO)c3ccccc3)C[C@H]1[C@@H]1O[C@@H]12` (some centres not stated), for which the fold change is 0.94 (inactive) in experiment [1] (setting [7]) and 1.14 in experiment [1] (setting [8]). Further, the cell count is 9330 in experiment [1] (setting [9]) and 9930 in experiment [1] (setting [10]). The values for the z-score in experiment [2] (setting [11]) and in experiment [2] (setting [12]) were -0.311 (inactive) and 0.426, respectively.
In the case of `Clc1ccc(C(Cn2ccnc2)OCc2c(Cl)cccc2Cl)c(Cl)c1` (configuration not stated), the fold change in experiment [1] (setting [7]) was 0.876 (inactive) and 0.926 (inactive); in experiment [1] (setting [8]), 1.06 and 1.05. Further, the cell count is 8420 and 7330 in experiment [1] (setting [9]); 9620 and 7910 in experiment [1] (setting [10]). Besides, the z-score in experiment [2] (setting [11]) was -0.214 (inactive) and 1.01 (inactive); in experiment [2] (setting [12]), -1.26 and 0.334.
As to `CN1CC[C@@]2(C)c3cc(OC(=O)Nc4ccccc4)ccc3N(C)[C@@H]12`, in experiment [3], the inhibition was -3% (inactive). The fluorescence ratio (interference) in experiment [4] is 1 (inactive). For the same compound, the results for the fold change in experiment [1] (stronger effect = lower value) and in experiment [1] (setting [8]) were 0.963 (inactive) and 1.22, respectively. Besides, the cell count in experiment [1] (setting [9]) came out at 10200; in experiment [1] (setting [10]), 10600. Also, the compound was called inactive in experiment [5]. Further, the z-score in experiment [6] is -0.985 (inactive).
For `CC1CC[C@@]2(OC1)O[C@H]1C[C@H]3[C@@H]4CC=C5CC(O[C@@H]6OC(CO)C(O[C@@H]7OC(C)C(O)C(O)C7O)C(O)C6O[C@@H]6OC(C)C(O)C(O)C6O)CC[C@]5(C)[C@@H]4CC[C@]3(C)[C@@H]1C2C` (some centres not stated), the fold change was 0.658 (active) in experiment [1] (setting [7]) and 1.39 in experiment [1] (setting [8]). Moreover, the cell count in experiment [1] (setting [9]) stood at 1180; in experiment [1] (setting [10]) it was 1800. The z-score in experiment [2] (setting [11]) was 2.01 (active); in experiment [2] (setting [12]), -1.08.
For the compound `CC(=O)Nc1ccc(Cc2ccc(NC(C)=O)cc2)cc1`, the values for the fold change in experiment [1] (stronger effect = lower value) and in experiment [1] (setting [8]) were 0.888 (inactive) and 0.668, respectively. The cell count in experiment [1] (setting [9]) was 8350; in experiment [1] (setting [10]) it was 9400. Also, the figures for the z-score in experiment [2] (setting [11]) and in experiment [2] (setting [12]) were -0.423 (inactive) and 0.257, respectively.
Regarding `O=c1cccc2n1CC1CNCC2C1` (configuration not stated), the values for the fold change in experiment [1] (stronger effect = lower value) and in experiment [1] (setting [8]) were 0.908 (inactive) and 1.17, respectively. Also, the cell count worked out at 7650 in experiment [1] (setting [9]) and 8430 in experiment [1] (setting [10]). For the same compound, the z-score was -0.233 (inactive) in experiment [2] (setting [11]) and -0.215 in experiment [2] (setting [12]).
As for `Cc1c(N)nc(C(CC(N)=O)NCC(N)C(N)=O)nc1C(=O)NC(C(=O)NC(C)C(O)C(C)C(=O)NC(C(=O)NCCc1nc(-c2nc(C(=O)NCCC[S+](C)C)cs2)cs1)C(C)O)C(OC1OC(CO)C(O)C(O)[C@H]1OC1OC(CO)C(O)C(OC(N)=O)C1O)c1cnc[nH]1` (some centres not stated), the fold change in experiment [1] (setting [7]) was 1.05 (inactive); in experiment [1] (setting [8]), 0.471. In addition, the cell count stood at 3100 in experiment [1] (setting [9]) and 2960 in experiment [1] (setting [10]). Further, the z-score in experiment [2] (setting [11]) is -0.352 (inactive); in experiment [2] (setting [12]), -0.104.
With `O=C1C=CC[C@@H]2[C@@H]3CCCN4CCC[C@@H](CN12)[C@@H]34`, the values for the fold change in experiment [1] (setting [7]) and in experiment [1] (setting [8]) were 0.92 (inactive) and 0.733, respectively. For the same compound, the cell count in experiment [1] (setting [9]) came out at 9530; in experiment [1] (setting [10]) it was 10400. The z-score is -0.329 (inactive) in experiment [2] (setting [11]) and 0.595 in experiment [2] (setting [12]).
Regarding `C#C[C@@]1(O)C=C[C@H]2[C@@H]3CCC4=CC(=O)CC[C@@H]4[C@@H]3CC[C@@]21CC`, the fold change in experiment [1] (setting [7]) was 0.87 (inactive); in experiment [1] (setting [8]), 1.21. The figures for the cell count in experiment [1] (setting [9]) and in experiment [1] (setting [10]) were 7070 and 8120, respectively. In addition, the z-score in experiment [2] (setting [11]) was -0.518 (inactive); in experiment [2] (setting [12]), 0.382.
Consider `COc1cc(-n2c(=S)[nH]c3ccccc3c2=O)c(Cl)cc1Cl`, for which the fold change is 0.878 (inactive) in experiment [1] (stronger effect = lower value) and 0.323 in experiment [1] (setting [8]). In addition, the cell count in experiment [1] (setting [9]) was determined as 6620; in experiment [1] (setting [10]), 7540. The z-score is 0.632 (inactive) in experiment [2] (setting [11]) and 1.12 in experiment [2] (setting [12]).
For the compound `CC(=Cc1csc(C)n1)C1CC2O[C@]2(C)CCCC(C)C(O)C(C)C(=O)C(C)(C)C(O)CC(=O)O1` (some centres not stated), the fold change was 1.08 (inactive) in experiment [1] (setting [7]) and 0.662 in experiment [1] (setting [8]). Further, the cell count in experiment [1] (setting [9]) is 1610; in experiment [1] (setting [10]), 1500. Further, the z-score in experiment [2] (setting [11]) is 1.69 (inactive); in experiment [2] (setting [12]), -0.237.
In the case of `O=c1[nH]c2ccc(Cl)cc2c(NC2CN3CCC2CC3)c1-c1nc2ccccc2[nH]1` (configuration not stated), the fold change was 0.941 (inactive) in experiment [1] (setting [7]) and 1.09 in experiment [1] (setting [8]). The results for the cell count in experiment [1] (setting [9]) and in experiment [1] (setting [10]) were 1120 and 1200, respectively. Further, the z-score in experiment [2] (setting [11]) was 1.28 (inactive); in experiment [2] (setting [12]) it was -3.49.

For the origin of these results see PubChem BioAssay.
